Source: PubChem BioAssay (Tox21)
Values joined by “and” are separate entries in the source; they are usually repeats but may differ in a detail not shown here. Identical values can stand only once. Inconclusive results are not listed. Active and inactive are the calls of the source. Unless noted, calls follow the shape of the dose curve; as a rule, active = well fitted curve in the direction sought with a large enough effect in the repeat runs; inconclusive = weak or mixed curves; inactive = no such curve, though single readings can be large; an effect the other way counts as inactive or inconclusive.

Columns and labels:
[1] = qHTS assay to identify small molecule agonists of H2AX (AID 1224845; active = well fitted activation curve with a large enough effect in the signal ratio in the repeat runs, not every such curve was filed as active; the % refers to the signal ratio)
Method in brief: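 Wild-type CHO-K1 cells plated overnight, then exposed 3 hr at 37C to compounds at 15 concentrations (0.76% DMSO). Lysed, then HTRF anti-pH2AX(S139)-cryptate/anti-H2AX-d2 detection after 24 hr at room temperature; emissions 665 and 620 nm.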

[2] = qHTS assay to identify small molecule agonists of the hypoxia (HIF-1) signaling pathway (AID 1224846; active = well fitted activation curve with a large enough effect in the signal ratio in the repeat runs, not every such curve was filed as active; the % refers to the signal ratio)
Method in brief: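 Agonist mode reporter screen. ME-180 cells stably expressing bla under HRE control received test compounds in DMSO for 17 hrs (37C, 5% CO2), and beta-lactamase activity was then detected with the CCF4-AM FRET substrate.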

[3] = qHTS assay to identify small molecule agonists of H2AX - cell viability counter screen (AID 1224847; calls by dose curve; also: top concentration of the series differs between compounds; nearly all actives have a fitted effect of over 30% in size)
Method in brief: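 CHO-K1 cells plated overnight at 37C, then exposed 3 h at 37C to compounds at 15 concentrations (0.76% DMSO final). Viability by CellTiter-Glo luminescence after 30 min at room temperature.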

[4] = qHTS assay to identify small molecule antagonists of the estrogen related receptor (ERR) signaling pathway from Tox21 library (AID 1224848); also: nearly all actives have a fitted effect of over 50% in size
Method in brief: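 First, 2,000 ERR cells per well were plated and held 6 h at 37 C/5% CO2. Next, compounds in DMSO were pinned in and left 18 h at 37 C. Finally, ONE-Glo was added and luminescence read after 30 min at room temperature.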

[5] = qHTS assay to identify small molecule agonists of the estrogen related receptor (ERR) signaling pathway from Tox21 library (AID 1224849; calls by dose curve; also: nearly all actives have a fitted effect of over 15% in size); settings: ERR reporter cell line, ONE-Glo luciferase, 18 h; at 92.4 µM (top of the series)
Method in brief: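 Quantitative HTS in agonist format: NTP ERR cell line, compounds transferred in DMSO after 6 h plating, 18 h incubation at 37 C, ONE-Glo luminescence endpoint.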

[6] = qHTS RealTime-Glo MT Cell Viability Assay in HepG2 cells - 24 hour (AID 1224867); also: nearly all actives have a fitted effect of over 50% in size
Method in brief: (§1)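 Luminescence read-out: viable HepG2 cells reduce a prosubstrate to a NanoLuc substrate, giving a signal proportional to live cell number. Reads taken at 0, 8, 16, 24, 32 and 40 h of compound exposure at 37 C.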

[7] = A CellTox Green Cytotoxicity Assay to monitor cytotoxicity in HEK293 cells - 0 hour (AID 1224869); also: nearly all actives have a fitted effect of over 50% in size
Method in brief: (§2)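 Dead-cell fluorescence measured kinetically: asymmetric cyanine dye, HEK293, 600 cells/well, 5 h settle, 23 nL cpd/DMSO, 37 C, reads 0–40 h every 8 h.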

[8] = qHTS RealTime-Glo MT Cell Viability Assay in HepG2 cells - 40 hour (AID 1224870); also: nearly all actives have a fitted effect of over 50% in size
Method in brief: (§3)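 HepG2 cells mixed with RealTime-Glo MT reagents (NanoLuc plus cell-permeant prosubstrate) were seeded at 600 cells/well, incubated 5 h at 37 C/5% CO2, then pinned with compounds in DMSO; nonlytic luminescence tracked viability during 40 h treatment.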

[9] = A CellTox Green Cytotoxicity Assay to monitor cytotoxicity in HEK293 cells - 40 hour (AID 1224871); also: nearly all actives have a fitted effect of over 45% in size
Method in brief: as §2

[10] = qHTS RealTime-Glo MT Cell Viability Assay in HepG2 cells - 8 hour (AID 1224873); also: nearly all actives have a fitted effect of over 55% in size
Method in brief: as §3

[11] = A CellTox Green Cytotoxicity Assay to monitor cytotoxicity in HEK293 cells - 24 hour (AID 1224875); also: nearly all actives have a fitted effect of over 45% in size
Method in brief: as §2

[12] = A CellTox Green Cytotoxicity Assay to monitor cytotoxicity in HepG2 cells - 16 hour (AID 1224876); also: nearly all actives have a fitted effect of over 45% in size
Method in brief: (§4)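 First, HepG2 cells (600/well) mixed with reagent were plated; second, after 5 h at 37 C they received compounds via pintool; third, fluorescence was measured at 0 h through 40 h at 8 h intervals.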

[13] = qHTS RealTime-Glo MT Cell Viability Assay in HepG2 cells - 32 hour (AID 1224877); also: nearly all actives have a fitted effect of over 55% in size
Method in brief: as §1

[14] = A CellTox Green Cytotoxicity Assay to monitor cytotoxicity in HepG2 cells - 24 hour (AID 1224878); also: nearly all actives have a fitted effect of over 45% in size
Method in brief: as §4

[15] = A CellTox Green Cytotoxicity Assay to monitor cytotoxicity in HepG2 cells - 40 hour (AID 1224879); also: nearly all actives have a fitted effect of over 40% in size
Method in brief: as §4

[16] = qHTS RealTime-Glo MT Cell Viability Assay in HEK293 cells - 0 hour (AID 1224880)
Method in brief: (§5)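 600 HEK293 cells per well, dispensed already mixed with RealTime-Glo MT reagents. Compound dosing came 5 h later. The same wells were read for luminescence at 0, 8, 16, 24, 32 and 40 h of exposure at 37 C.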

[17] = A CellTox Green Cytotoxicity Assay to monitor cytotoxicity in HEK293 cells - 32 hour (AID 1224881); also: nearly all actives have a fitted effect of over 40% in size
Method in brief: as §2

[18] = qHTS RealTime-Glo MT Cell Viability Assay in HEK293 cells - 32 hour (AID 1224868)
Method in brief: (§6)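 Nonlytic real-time viability readout: viable cells convert prosubstrate to NanoLuc substrate, giving luminescence proportional to live cell number. HEK293, 600 cells/well, compound added after 5 h, continuous culture at 37 C.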

[19] = qHTS RealTime-Glo MT Cell Viability Assay in HEK293 cells - 16 hour (AID 1224872)
Method in brief: as §6

[20] = qHTS RealTime-Glo MT Cell Viability Assay in HEK293 cells - 40 hour (AID 1224874); settings: RealTime-Glo luminescence; max response: stronger effect = lower value; also: nearly all actives have a fitted effect of over 50% in size
Method in brief: as §5
% is scaled to controls: 0 for no effect and ±100 for the full control effect.

CC(COCC(C)OC(=O)c1ccccc1)OC(=O)c1ccccc1 (configuration not stated)
inactive: Potency [1] | outcome [2] | Potency [3] | Potency [4] | activity change, positive = activation [5] -2.03% and -5.66% | Potency [6] | Potency [7] | Potency [8] | Potency [9] | Potency [10] | Potency [11] | Potency [12] | Potency [13] | Potency [14] | Potency [15] | Potency [16] | Potency [17]

Cc1ccc(Cl)cc1
inactive: Potency [1] | outcome [2] | Potency [3] | Potency [6] | Potency [18] | Potency [7] | Potency [8] | Potency [9] | Potency [19] | Potency [10] | max response [20] 3.18% and 19.9% | Potency [12] | Potency [13] | Potency [14] | Potency [15] | Potency [17]

CC(C)=CCC/C(C)=C/C=O
inactive: Potency [1] | outcome [2] | Potency [3] | Potency [6] | Potency [18] | Potency [7] | Potency [8] | Potency [9] | Potency [19] | Potency [10] | max response [20] 4.59% and 11.5% | Potency [11] | Potency [12] | Potency [13] | Potency [14] | Potency [15] | Potency [16] | Potency [17]

Cc1ccc(C)c(S(=O)(=O)O)c1
inactive: Potency [1] | outcome [2] | Potency [3] | Potency [6] | Potency [18] | Potency [7] | Potency [8] | Potency [9] | Potency [19] | Potency [10] | max response [20] 6.87% and -2.89% | Potency [12] | Potency [13] | Potency [14] | Potency [15] | Potency [16] | Potency [17]

CCOC(=O)CC(=O)OCC
inactive: Potency [1] | outcome [2] | Potency [3] | Potency [6] | Potency [18] | Potency [7] | Potency [8] | Potency [9] | Potency [19] | Potency [10] | max response [20] 5.3% and 0.825% | Potency [12] | Potency [13] | Potency [14] | Potency [15] | Potency [16] | Potency [17]

C=C(C)CC(C)(C)C
inactive: Potency [1] | outcome [2] | Potency [3] | Potency [6] | Potency [18] | Potency [7] | Potency [8] | Potency [9] | Potency [19] | Potency [10] | max response [20] 7.8% and -7.58% | Potency [11] | Potency [12] | Potency [13] | Potency [14] | Potency [15] | Potency [16] | Potency [17]

NC(N)=S
inactive: Potency [1] | outcome [2] | Potency [3] | Potency [6] | Potency [18] | Potency [7] | Potency [8] | Potency [9] | Potency [19] | Potency [10] | max response [20] 2.78% and 0.322% | Potency [12] | Potency [13] | Potency [14] | Potency [15] | Potency [17]

Cc1ccc(C(C)C)cc1
inactive: Potency [1] | outcome [2] | Potency [3] | Potency [6] | Potency [18] | Potency [7] | Potency [8] | Potency [9] | Potency [19] | Potency [10] | max response [20] 2.75% and 28.4% | Potency [12] | Potency [13] | Potency [14] | Potency [15] | Potency [16] | Potency [17]

COc1c2ccoc2cc2oc(=O)ccc12
inactive: Potency [1] | outcome [2] | Potency [3] | Potency [6] | Potency [18] | Potency [7] | Potency [8] | Potency [9] | Potency [19] | Potency [10] | max response [20] -25.5% and -38.4% | Potency [11] | Potency [12] | Potency [13] | Potency [14] | Potency [15] | Potency [17]

CC[N+](CC)(CC(=O)Nc1c(C)cccc1C)Cc1ccccc1
inactive: Potency [1] | outcome [2] | Potency [3] | Potency [6] | Potency [18] | Potency [7] | Potency [8] | Potency [9] | Potency [19] | Potency [10] | max response [20] -15.4% and 1.42% | Potency [11] | Potency [12] | Potency [13] | Potency [14] | Potency [15] | Potency [16] | Potency [17]

O=C1CCCCCCCCCCC1
inactive: Potency [1] | outcome [2] | Potency [3] | Potency [6] | Potency [18] | Potency [7] | Potency [8] | Potency [9] | Potency [19] | Potency [10] | max response [20] -9.58% and -0.296% | Potency [11] | Potency [12] | Potency [13] | Potency [14] | Potency [15] | Potency [16]

C=CC(=O)NCOCCCC
inactive: Potency [1] | outcome [2] | Potency [3] | Potency [6] | Potency [18] | Potency [7] | Potency [8] | Potency [9] | Potency [19] | Potency [10] | max response [20] 1.11% and 4.5% | Potency [11] | Potency [12] | Potency [13] | Potency [14] | Potency [15] | Potency [17]

COc1ccc([C@@H]2CC(=O)c3c(O)cc(O[C@@H]4O[C@H](CO[C@@H]5O[C@@H](C)[C@H](O)[C@@H](O)[C@H]5O)[C@@H](O)[C@H](O)[C@H]4O)cc3O2)cc1OC
inactive: Potency [1] | outcome [2] | Potency [3] | Potency [6] | Potency [18] | Potency [7] | Potency [8] | Potency [9] | Potency [19] | Potency [10] | max response [20] 14.9% and 7.9% | Potency [12] | Potency [13] | Potency [14] | Potency [15] | Potency [16] | Potency [17]
